Assay outcomes as filed in PubChem.
Compounds with a hit are over-represented: about 6.3% of the library has one in this group of screens.
Mdm2-MdmX inh – inhibitors of human Mdm2/MdmX interaction; inhibition, % at 8 µM; SaOS-2 split-luciferase Mdm2/MdmX complementation, luminescence; 330,000 compounds, 3% hits; AID 485346; O15151+Q00987;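 active = inhibition of at least 50% at 8 µM in the primary screen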
Target sequence (O15151 whole entry, looked up): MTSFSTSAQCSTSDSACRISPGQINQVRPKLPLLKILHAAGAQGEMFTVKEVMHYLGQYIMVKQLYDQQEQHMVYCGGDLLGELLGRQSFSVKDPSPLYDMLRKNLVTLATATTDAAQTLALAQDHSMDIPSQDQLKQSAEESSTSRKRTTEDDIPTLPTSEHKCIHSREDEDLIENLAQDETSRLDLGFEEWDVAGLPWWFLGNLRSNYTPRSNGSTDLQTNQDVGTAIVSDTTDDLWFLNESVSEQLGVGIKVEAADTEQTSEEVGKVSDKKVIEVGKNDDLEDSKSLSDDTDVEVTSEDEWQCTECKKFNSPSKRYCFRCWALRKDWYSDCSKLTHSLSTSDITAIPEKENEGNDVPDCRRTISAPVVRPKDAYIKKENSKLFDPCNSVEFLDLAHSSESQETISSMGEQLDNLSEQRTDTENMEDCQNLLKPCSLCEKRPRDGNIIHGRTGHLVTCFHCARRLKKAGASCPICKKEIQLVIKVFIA
Target sequence (Q00987 whole entry, looked up): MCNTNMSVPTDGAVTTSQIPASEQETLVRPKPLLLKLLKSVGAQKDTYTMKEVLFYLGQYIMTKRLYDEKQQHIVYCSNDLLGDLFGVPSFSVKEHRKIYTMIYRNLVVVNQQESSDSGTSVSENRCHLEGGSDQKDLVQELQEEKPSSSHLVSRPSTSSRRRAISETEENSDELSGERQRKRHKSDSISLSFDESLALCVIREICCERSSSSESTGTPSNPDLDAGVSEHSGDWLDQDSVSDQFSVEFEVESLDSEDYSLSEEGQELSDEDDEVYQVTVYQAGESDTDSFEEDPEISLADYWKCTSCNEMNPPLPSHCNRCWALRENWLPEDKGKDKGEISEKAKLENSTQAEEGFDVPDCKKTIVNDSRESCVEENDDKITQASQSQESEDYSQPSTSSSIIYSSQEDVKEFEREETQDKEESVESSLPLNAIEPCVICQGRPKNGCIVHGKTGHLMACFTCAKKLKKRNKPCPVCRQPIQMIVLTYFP
MPTP block – blocks calcium-induced mitochondrial swelling | isolated mouse mitochondria, Ca2+ swelling absorbance, 30 min | inhibition, % at 10 µM | 360,000 compounds, 1.4% hits | AID 602449;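 active = inhibition of 50% or more, scaled per plate between neutral and stimulator controls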
TIM10 inh – growth inhibitors of TIM10 yeast strain; S. cerevisiae TIM10 strain growth, BacTiter-Glo luminescence, 24 h; inhibition, % at 10 µM; 330,000 compounds, 1.4% hits; AID 463195;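 active = inhibition of 40% or more at the single tested concentration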;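 also: wild-type TIM10 isogenic control strain grown at permissive 25 °C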
tim23-1 inh – tim23-1 yeast growth inhibition; S. cerevisiae tim23-1 growth, BacTiter-Glo luminescence, 24 h; inhibition, % at 20 µM; 330,000 compounds, 1.3% hits; AID 463212;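 active = growth inhibition of the mutant yeast at or above 50%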;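 also: temperature-sensitive mutant grown at 25 °C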
tim10-1 inh – growth inhibitors of tim10-1 mutant yeast; S. cerevisiae tim10-1 ts strain growth, BacTiter-Glo, 24 h; inhibition, % at 20 µM; 330,000 compounds, 2.2% hits; AID 463190;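 active = inhibition of at least 40%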;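 also: mutant grown at 25 °C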
tim10-1 conf – tim10-1 yeast growth inhibition, confirmed | shares compounds with tim10-1 inh | AID 463213 | inhibition, % at 20 µM | S. cerevisiae tim10-1 ts strain growth, BacTiter-Glo, 24 h | 7,400 compounds, 56% hits;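 active = inhibition of yeast growth at or above a set limit in either of two repeat tests at 20 µM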;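 also: tim10-1 mutant grown at permissive 25 °C to find synthetic lethal compounds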
tim10 confirm – TIM10 yeast growth inhibition, confirmed; inhibition, % at 10 µM; shares compounds with TIM10 inh; 4,600 compounds, 63% hits; S. cerevisiae tim10 strain growth, BacTiter-Glo luminescence, 24 h;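 active = inhibition of yeast growth at or above a set limit in either of two replicates at 10 µM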; also: this counterscreen used the strain with wild-type TIM10
tim23-1 confirm – tim23-1 yeast growth inhibition, confirmed. shares compounds with tim23-1 inh. S. cerevisiae tim23-1 growth, BacTiter-Glo luminescence, 24 h. inhibition, % at 20 µM. 4,400 compounds, 83% hits. AID 463218;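 active = inhibition above about 39% in either of two replicate wells at 20 µM, limit read from the data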;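 also: temperature-sensitive tim23-1 mutant grown at 25 °C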
Mdm2-MdmX conf – human Mdm2/MdmX binding inhibition, confirmed. shares compounds with Mdm2-MdmX inh. luminescent assay. inhibition, % at 8 µM. 10,000 compounds, 55% hits; in the data active = inhibition above about 40%
Full FLuc ctr – counter-screen for Mdm2/MdmX inhibitors: full-length luciferase; shares compounds with Mdm2-MdmX inh; SaOS-2 full-length luciferase counterscreen, luminescence; inhibition, % at 8 µM; 6,200 compounds, 77% hits; AID 504607;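 active = mean inhibition at 8 µM reaching about 37%, which flags the compound as non-specific, limit read from the data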;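 also: p53-null SaOS-2 cells with luciferase driven by a doxycycline-inducible promoter; compound on cells about two nights before reading with doxycycline added after day one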
Rh123 counter – Rhodamine 123 counter-screen of mitochondrial pore hits. shares compounds with MPTP block. isolated mitochondria, membrane potential, Rhodamine 123 fluorescence. inhibition, % at 10 µM. 5,000 compounds, 78% hits. AID 624504; in the data active = inhibition above about 22%
MPTP swell DR – MPTP inhibition, dose response swelling confirmation; 780 compounds, 58% hits; shares compounds with MPTP block; isolated mitochondria swelling, absorbance; AID 651561; IC50, µM; in the data active = IC50 below about 20 µM
MPTP cs DR – active in counter-screen for permeability transition pore inhibitors | shares compounds with MPTP block | isolated mitochondria counterscreen, fluorescence read-out | IC50, µM | 780 compounds, 49% hits | AID 651564; in the data active = IC50 below about 80 µM
A number is an active result; i = inactive; nt = no result shown.

SMILES | Mdm2-MdmX inh | MPTP block | TIM10 inh | tim23-1 inh | tim10-1 inh | tim10-1 conf | Rh123 counter | others
COc1ccc(C(=O)c2ccc(OC)cc2OC)cc1 | i | i | i | i | i | nt | nt
C=CCSc1nsc(NC(=O)Nc2ccc(F)cc2)n1 | 91 | 98 | 66 | 78 | 62 | 74 | 78 | tim10 confirm=65;tim23-1 confirm=78;Mdm2-MdmX conf=89;Full FLuc ctr=i
CCOc1ccc(C(=O)N[C@H](C(=O)N2CCN(c3ncccn3)CC2)C(C)C)cc1 | nt | i | nt | nt | nt | nt | nt
Fc1nc(F)c(F)c(NCCCNc2c(F)c(F)nc(F)c2F)c1F | i | 93 | 55 | 66 | 54 | 76 | 94 | tim10 confirm=45;tim23-1 confirm=81
O=C(c1ccccc1)C1(c2ccccc2)OC1c1ccccc1 (stereo unspecified) | nt | i | nt | nt | nt | nt | nt
COc1ccc(C(C)(O)c2nc(-c3ccc(Cl)cc3)cs2)cc1 (stereo unspecified) | nt | i | nt | nt | nt | nt | nt
Cc1cccc(CN2CCN(C3CN(Cc4cn(Cc5ccccc5)nn4)S(=O)(=O)C3)CC2)c1 (stereo unspecified) | nt | i | nt | nt | nt | nt | nt
Cc1cc2nc(NC(=O)C3(C)CCN3C(=O)C(C)C)[nH]c2cc1C (stereo unspecified) | nt | i | nt | nt | nt | nt | nt
O=C1CCCN1C1CCN(Cc2ccccc2)S(=O)(=O)N1 (stereo unspecified) | nt | i | nt | nt | nt | nt | nt
FC(F)Sc1ccc(NC(=S)NC2CCCC2)cc1 | i | 95 | 59 | i | 53 | 41 | 94 | tim10 confirm=i
Fc1cccc(NC(=S)NCc2ccccc2Cl)c1 | i | 86 | i | i | 50 | 44 | 97
CCOc1ccccc1NC(=O)C(OC(=O)c1ccc(O)cc1)c1ccccc1 (stereo unspecified) | i | 89 | i | i | 42 | 38 | 86
Cc1ccc(CNC(=O)c2ccc(N3CCC4(CC3)CC(c3ccccc3)=NO4)c(NC(=O)c3ccccc3)c2)cc1 | i | i | i | i | i | nt | nt
CN1CCN(c2nc(-c3ccccc3)c3cc(Cl)ccc3n2)CC1 | i | 63 | i | i | 42 | i | i | MPTP swell DR=17;MPTP cs DR=77
Cc1ccc(-c2nc(C=Nc3ccc(O)cc3)c(O)o2)cc1 | nt | i | nt | nt | nt | nt | nt
Oc1c(Cl)cc(Cl)cc1CNc1ccc(Br)cn1 | i | 72 | i | i | 55 | 63 | 83
CCOC(=O)N1CCN(S(=O)(=O)c2ccc(C(=O)N(CCCN(C)C)c3nc4ccc(Cl)cc4s3)cc2)CC1 | i | i | i | i | i | nt | nt
CCn1c(SCC(=O)c2ccccc2)nc2ccccc2c1=O | i | i | i | i | i | nt | nt
CNCCCOc1ccc(Cl)cc1C(C)(C)C | i | 91 | i | i | 41 | i | i | MPTP swell DR=5.1;MPTP cs DR=i
O=C(/C(N=Nc1cccc(C(F)(F)F)c1)=C(/O)c1cccs1)C(F)(F)F | i | 86 | i | i | 40 | 31 | 82
Cc1cc(OCc2cc(C(=O)NC3CCC3)no2)cc(C)c1Cl | i | i | i | i | i | nt | nt
Cc1nn(C(C)(C)C)c(C)c1/C=N/OC(=O)Nc1ccc(Cl)cc1 | 95 | 79 | i | i | 42 | i | 89 | Mdm2-MdmX conf=93;Full FLuc ctr=57
Cc1cc(C(C#N)c2ccc(Cl)cc2)c(Cl)cc1NC(=O)c1cc(I)cc(I)c1O (stereo unspecified) | 54 | 100 | i | 70 | 43 | 45 | i | tim23-1 confirm=61;Mdm2-MdmX conf=i
Cc1cccc(C)c1NC(=O)C1(C)CN(S(C)(=O)=O)CC(=O)N1CCc1ccc(O)cc1 (stereo unspecified) | nt | i | nt | nt | nt | nt | nt
